The results in this text go back to PubChem BioAssay.

Where “and” joins values, the source holds several entries; their conditions need not be identical. Equal values may be shown once. Calls of active or inactive are those of the source.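 Rule for the calls, unless noted: active = compounds whose cell count with miR-34 switched on is under 0.7 times the count with it off; inactive = the rest.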

Usually remaining activity stands for the signal under treatment as a percentage of the control signal. The viability is a read-out of living cells in per cent, often relative to untreated cells.

Assay [1] is described as follows: Wnt pathway potentiators raising nuclear beta-catenin – imaging, WNT3A-conditioned medium, mouse C2C12, NPC library, primary screen (AID 1117326; in the data active = nuclear beta-catenin stimulation mostly above about 4.2%, no sharp cut-off; inactive = mostly below about 10%). As to conditions: stronger effect = higher value.
Assay [2] can be described thus: stimulators of insulin release from INS-1E, primary screen, cell-based, 5 mM glucose, NPC library (AID 1117329;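 active = compound raises insulin release from rat beta cells at 5 mM glucose, no numeric limit stated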). The conditions noted are these: rat INS-1E insulin secretion, at 10 µM, stronger effect = higher value.
Assay [3] is described as follows: growth inhibition of GSK3B-pretreated HCT116 cells – cell-based, CellTiter-Glo, 0.2 to 20 µM (AID 1117336;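 active = compounds lowering colon cancer cell viability after pretreatment blocking the GSK3B kinase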). The conditions noted are these: HCT116 viability after GSK3B inhibitor, at 20 µM, stronger effect = higher value. (In ATP-based viability assays light output follows the ATP content of the culture.)
Assay [4] is described as follows: inhibition of endothelial tube formation, primary screen, imaging, VEGF stimulated, CD31 staining, tube area, NPC library (AID 1117340;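 active = compound that reduces growth-factor-driven endothelial tube area in a mixed cell culture, no cutoff stated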). The conditions noted are these: VEGF-stimulated ADSC/ECFC co-culture, at 10 µM, stronger effect = higher value.
Assay [5] is described as follows: GLP1 release stimulators, primary, NCI-H716, NPC library (AID 1117341;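 active = compound raises GLP1 secretion from the human gut endocrine cells, with no numeric limit stated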). The conditions noted are these: NCI-H716 cells, at 10 µM, stronger effect = higher value.
A short description of assay [6]: HCT116 colon cancer cell growth inhibition, primary screen, CellTiter-Glo luminescence, NPC library (AID 1117342;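 active = compounds that lower survival of HCT116 colon cancer cells in the luminescence readout, no numeric limit stated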). The conditions noted are these: at 20 µM (top of the series).
The nature of assay [7]: reduced SW480 viability measured with CellTiter-Glo, NPC library, primary (AID 1117343;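 active = compounds that lower viability of the colon cancer cells in the luminescence readout, with no numeric limit stated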). As to conditions: CellTiter-Glo luminescence; at 20 µM (top of the series) unless noted.
A short description of assay [8]: NPC library primary testing for decreased DLD-1 cell viability via CellTiter-Glo (AID 1117346;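 active = compounds that lower survival of DLD-1 colon cancer cells in the luminescence readout, no cutoff given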). As to conditions: DLD-1 viability, CellTiter-Glo luminescence; at 20 µM (top of the series).
The subject of assay [9] is Aerobactin synthetase IucA (Klebsiella pneumoniae). The assay is described as follows: inhibition of K. pneumoniae IucA enzyme – biochemical, Tocris library, absorbance (AID 1345561; call rule not given here;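 note: 100% = enzyme without compound and 0% = no enzyme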). As to conditions: purified IucA enzyme assay, absorbance (OD) read-out; stronger effect = lower value;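 tested at 8 µM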.
A short description of assay [10]: viability loss with induced miR-34 in A549 – imaging, A549 dox-inducible miR-34, nuclei and caspase counts, primary screen (AID 1347080). The conditions noted are these: A549 miR-34 inducible, Hoechst nuclei count, 48 h.
A short description of assay [11]: galactose survival enhancers in mitochondrial complex I cybrids – cell-based, galactose medium, ATP luminescence, primary screen (AID 1645843;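 active = z-score of at least 1.8 in each of two replicates, scored against plate mean and spread of sample wells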;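 note: positive z means more ATP and so rescue of galactose-driven cybrid death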). As to conditions: complex I mutant cybrid cells, 72 h, stronger effect = higher value.
In assay [12] the target is NAD(+) hydrolase SARM1 (Homo sapiens) (UniProt Q6SZW1). The assay is described as follows: blocking NAD cleavage by SARM1 SAM-TIR – cell lysate, NAD-Glo luminescence (AID 1508614;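 active = compound whose remaining NAD level is above about 45 nM, limit read from the data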;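 note: higher remaining NAD means stronger inhibition of SARM1 NADase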). The conditions noted are these: SAM-TIR HEK293T lysate NADase, at 1 µM, stronger effect = higher value.
Assay [13] can be described thus: P. berghei load reduction in hepatocytes – cell-based, HepG2, luciferase luminescence, HepG2 viability, primary screen (AID 624349; in the data active = parasite load remaining mostly below about 12%, no sharp cut-off; inactive = mostly above about 10%;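 note: 100% = mean of DMSO negative control wells on the same plate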). As to conditions: P. berghei liver stage in HepG2, luciferase luminescence, concentration not given here; parasite load remaining: stronger effect = lower value; viability: measured here: HepG2 viability without parasites.
Assay [14] is described as follows: MELAS cybrid and Rieske KO viability enhancers – cell-based, MELAS cybrids, Rieske KO mouse fibroblasts, CellTiter-Glo, primary screen (AID 1508586;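 active = mean z-score across replicates of 1.96 or higher in either the MELAS or the Rieske mutant cell line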;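 note: z relative to plate mean and SD of compound and empty wells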). The conditions noted are these: low glucose.
Setting [15] is: stronger effect = lower value, cell number ratio, induced over uninduced.
Setting [16] is: measured here: relative caspase fold change +Dox/-Dox.
Setting [17] is: measured here: total cells with miR-34 induction, stronger effect = lower value.
Where [18] appears, read: measured here: total cells without miR-34 induction.
Setting [19] is: MELAS cybrid survival, CellTiter-Glo 48 h, stronger effect = higher value.
[20] abbreviates: Rieske KO mouse fibroblast survival, CellTiter-Glo 72 h.

Sequence of NAD(+) hydrolase SARM1 (Homo sapiens) (Q6SZW1 whole entry, looked up): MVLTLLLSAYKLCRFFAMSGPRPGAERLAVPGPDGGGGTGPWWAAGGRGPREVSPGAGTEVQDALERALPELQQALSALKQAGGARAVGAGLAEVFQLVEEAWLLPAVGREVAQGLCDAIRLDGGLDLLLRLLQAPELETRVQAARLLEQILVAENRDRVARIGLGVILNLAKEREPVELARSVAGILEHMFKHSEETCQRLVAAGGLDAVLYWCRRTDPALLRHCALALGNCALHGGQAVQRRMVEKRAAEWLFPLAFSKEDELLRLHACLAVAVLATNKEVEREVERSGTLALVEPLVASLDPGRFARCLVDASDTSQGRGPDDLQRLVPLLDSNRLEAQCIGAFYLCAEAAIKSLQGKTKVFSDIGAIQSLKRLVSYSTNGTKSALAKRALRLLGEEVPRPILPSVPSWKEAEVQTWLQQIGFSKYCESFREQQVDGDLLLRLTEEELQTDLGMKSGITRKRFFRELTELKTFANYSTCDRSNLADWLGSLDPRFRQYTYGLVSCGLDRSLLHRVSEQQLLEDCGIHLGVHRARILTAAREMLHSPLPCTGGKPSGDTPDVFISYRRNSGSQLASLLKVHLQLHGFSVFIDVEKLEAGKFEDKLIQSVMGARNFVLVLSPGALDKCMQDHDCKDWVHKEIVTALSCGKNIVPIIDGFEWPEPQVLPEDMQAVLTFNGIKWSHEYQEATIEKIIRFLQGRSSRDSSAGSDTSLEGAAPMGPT

Consider `CN1CC(=O)N/C1=N/C(=O)Nc1cccc(Cl)c1`, for which the nuclear beta-catenin stimulation in assay [1] (at 10 µM) was 0.5% (inactive); in [1] (stimulation, at 2 µM), -0.6%. For the same molecule, the insulin secretion stimulation in assay [2] was -2.5% (inactive). Also, in [3], the viability decrease is -6.65% (inactive). In addition, in assay [4], the tube area decrease is -5.1% (inactive). Moreover, the GLP1 secretion stimulation in [5] was 4.2% (inactive). The inhibition of viability in [6] was -16.7% (inactive). Further, the values for the viability decrease (inhibition) in assay [7] and in assay [8] were 45.2% (inactive) and 3.8% (inactive), respectively. In [9], the remaining activity is 109% (inactive). Moreover, the figures for the fold change in assay [10] (setting [15]) and in assay [10] (setting [16]) were 0.899 (inactive) and 1.49, respectively. Moreover, the results for the cell count in [10] (setting [17]) and in [10] (setting [18]) were 8750 and 9740, respectively. In addition, the z-score in assay [11] is 0.46 (inactive).
As to `CN1CCC[C@@H]1Cc1c[nH]c2ccc(CCS(=O)(=O)c3ccccc3)cc12`, the nuclear beta-catenin stimulation in assay [1] (at 10 µM) was 1.8% (inactive); in assay [1] (stimulation, at 2 µM), 1%. The insulin secretion stimulation in assay [2] is 3.3% (inactive). Moreover, the viability decrease in [3] was 30.6% (inactive). In addition, in [4], the tube area decrease is 0.6% (inactive). Besides, the GLP1 secretion stimulation in assay [5] was 5.3% (inactive). The inhibition of viability in [6] was 36.8% (inactive). In addition, the viability decrease (inhibition) was 19.5% (inactive) in [7] and -0.8% (inactive) in assay [8]. The remaining activity in assay [9] was 117% (inactive). Besides, the fold change in assay [10] (setting [15]) was 0.993 (inactive) and 0.947 (inactive); in assay [10] (setting [16]), 1.11 and 0.557. In addition, the cell count was 9730 and 9170 in assay [10] (setting [17]); 9790 and 9680 in [10] (setting [18]). Also, in assay [12], the remaining NAD was 10 nM (inactive). The z-score in [11] was -0.6 (inactive) and -0.525 (inactive).
For the molecule `CN=C(NC#N)Nc1ccc(C2=NNC(=O)CC2C)cc1` (centres undefined), the parasite load remaining in assay [13] is 25% (inactive). In addition, the viability in assay [13] was determined as 67%. For the same molecule, the nuclear beta-catenin stimulation in assay [1] (at 10 µM) is -0.7% (inactive); in [1] (stimulation, at 2 µM) it was -0.1%. Besides, the insulin secretion stimulation in assay [2] is 0.3% (inactive). Moreover, in [3], the viability decrease was -15.4% (inactive). In assay [4], the tube area decrease is -8.1% (inactive). In addition, in assay [5], the GLP1 secretion stimulation is -1.9% (inactive). Moreover, the inhibition of viability in [6] was -3.9% (inactive). Moreover, the viability decrease (inhibition) in assay [7] is 4.1% (inactive); in assay [8], -10.5% (inactive). In addition, in assay [9], the remaining activity is 117% (inactive). Also, the fold change in [10] (setting [15]) was 0.976 (inactive) and 0.925 (inactive) and 0.857 (inactive); in [10] (setting [16]) it was 0.912 and 0.898 and 1.1. Further, the cell count in assay [10] (setting [17]) is 6170 and 8930 and 9670; in assay [10] (setting [18]), 6320 and 9660 and 11300. The z-score in assay [14] (setting [19]) was 0.199 (inactive); in assay [14] (setting [20]), 0.162; in assay [11] it was 0.095 (inactive) and 0.625 (inactive).
Regarding `COCCOC(=O)C1=C(C)NC(C)=C(C(=O)OC/C=C/c2ccccc2)C1c1cccc([N+](=O)[O-])c1` (centres undefined), the parasite load remaining in assay [13] was 41.2% (inactive). Besides, the viability in assay [13] turned out to be 106%. Besides, the nuclear beta-catenin stimulation in [1] (at 10 µM) was 2.6% (inactive); in assay [1] (stimulation, at 2 µM), 0.8%. Further, the insulin secretion stimulation in assay [2] is -0.8% (inactive). The viability decrease in assay [3] is 77.2% (active). In assay [4], the tube area decrease is 104% (active). In assay [5], the GLP1 secretion stimulation is -1.2% (inactive). In addition, in assay [6], the inhibition of viability was 77% (active). Further, the figures for the viability decrease (inhibition) in [7] and in [8] were 87.1% (active) and 86.4% (active), respectively. Also, in assay [9], the remaining activity was 100% (inactive). Moreover, the fold change in assay [10] (setting [15]) is 1.33 (inactive) and 0.874 (inactive) and 0.908 (inactive); in assay [10] (setting [16]), 0.592 and 1.2 and 1.19. The cell count in assay [10] (setting [17]) is 2620 and 3270 and 8480; in assay [10] (setting [18]) it was 1970 and 3740 and 9340. Further, the z-score in assay [14] (setting [19]) is 0.948 (inactive) and 0.937 (inactive); in assay [14] (setting [20]), 1.43 and 0.674; in assay [11], -1.04 (inactive) and -0.7 (inactive) and -0.745 (inactive).
Turning to `O=S1(=O)c2cccc3cccc(c23)N1CCCN1CCN(c2ccc(F)cc2)CC1`, the nuclear beta-catenin stimulation is 1.8% (inactive) in assay [1] (at 10 µM) and 17.7% in assay [1] (stimulation, at 2 µM). For the same molecule, in [2], the insulin secretion stimulation was 3.4% (inactive). In addition, in assay [3], the viability decrease is 74.5% (active). For the same molecule, the tube area decrease in [4] is -3% (inactive). Moreover, the GLP1 secretion stimulation in assay [5] was 0.3% (inactive). Besides, in assay [6], the inhibition of viability is 104% (active). The figures for the viability decrease (inhibition) in assay [7] and in [8] were 136% (active) and 84.5% (active), respectively. The remaining activity in assay [9] is 92.7% (inactive). For the same molecule, the fold change in assay [10] (setting [15]) was 0.902 (inactive); in assay [10] (setting [16]) it was 1.69. In addition, the cell count in assay [10] (setting [17]) amounted to 7340; in [10] (setting [18]) it was 8140. For the same molecule, the z-score in assay [11] is -0.675 (inactive).
